Measurements taken from PubChem BioAssay (NCATS).
Results filed as inconclusive are left out. Active and inactive are the calls of the source. Unless noted, calls follow the shape of the dose curve; as a rule, active = well fitted curve in the direction sought with a large enough effect; inconclusive = small, poorly fitted or top-dose-only effect, or another doubt; inactive = no such curve, though single readings can be large; an effect the other way counts as inactive or inconclusive.

Columns and labels:
[1] = Cellular Toxicity (caspase-3) HepG2 (AID 654); settings: HepG2 caspase-3 activation, luminescence, 0% = DMSO only, 100% = tamoxifen; series mostly up to 92.2 µM;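 also: cells exposed to compound for 16 hours before reading; 0% = DMSO alone and 100% = caspase signal from 100 µM tamoxifen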
In short: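 Luminescent Caspase-Glo 3/7 readout after 16 hr compound exposure of human hepatocellular carcinoma HepG2 cells at 37 °C; qHTS concentration-response, normalized DMSO = 0%, 100 uM tamoxifen = 100%; AC50 by standard Hill equation.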

[2] = Cellular Toxicity (caspase-3) Jurkat (AID 655); settings: Jurkat caspase-3 activation, luminescence, DMSO = 0%, tamoxifen = 100%; series mostly up to 92.2 µM;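 also: cells exposed to compound for 16 h at 37 °C before reading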
In short: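 Luminescent caspase-3/7 readout (aminoluciferin substrate cleavage) in human T-cell leukemia Jurkat cells after 16 hr compound exposure. Concentration-response normalized to DMSO and 100 uM tamoxifen; AC50 by standard Hill equation.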

[3] = Cellular Toxicity (caspase-3) HUV-EC-C (AID 656); settings: HUV-EC-C cells, caspase-3 activation (apoptosis), vehicle = 0, 100 µM tamoxifen = 100%; series mostly up to 92.2 µM
In short: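 Luminescent caspase-3/7 activation (aminoluciferin substrate cleavage) in HUV-EC-C cells after 16 hr compound exposure, 37°C. Signal normalized to DMSO basal and 100 uM tamoxifen as 100%; AC50 from concentration-response fitted with the Hill equation.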

[4] = Cellular Toxicity (caspase-3) SHSY5Y (AID 657); settings: SH-SY5Y caspase-3 activation, DMSO zero, 10 µM staurosporine = 100%; series mostly up to 91.7 µM;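 also: cells exposed to compound for 16 hours at 37 °C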
In short: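 Luminescent caspase-3/7 readout (aminoluciferin release) in SH-SY5Y cells after 16 h compound exposure in complete medium. Activity scaled between DMSO basal and 10 uM staurosporine as 100%; concentration-response fitted to Hill equation for AC50.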

[5] = Cellular Toxicity (caspase-3) BJ (AID 658); settings: BJ fibroblasts, luminescence, normalized: DMSO 0%, staurosporine 100%; series mostly up to 91.7 µM;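 also: cells exposed to compound for 16 hours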
In short: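 Caspase-Glo 3/7 luminescence, read 1 hr after reagent at room temperature, in normal BJ fibroblasts exposed 16 hours at 37 °C. AC50 values from Hill-equation concentration-response, scaled between DMSO basal and 10 uM staurosporine as 100%.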

[6] = Cellular Toxicity (caspase-3) MRC-5 (AID 659); settings: MRC-5 cells, luminescence, normalized: DMSO 0%, 10 µM staurosporine 100%; series mostly up to 91.7 µM
In short: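 Luminescent Caspase-Glo 3/7 read-out (1 h, room temperature) after a 16 h, 37 °C compound exposure of MRC-5 lung fibroblasts at 1500 cells/well. Concentration-response AC50 from Hill equation; 0% DMSO, 100% 10 uM staurosporine.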

[7] = Cellular Toxicity (caspase-3) Mesangial (AID 660); settings: mesangial cells, normalized: DMSO 0%, 100 µM tamoxifen 100%; series mostly up to 91.7 µM;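 also: combined caspase 3 and 7 activity read by Caspase-Glo luminescence; cells exposed to compound for 16 h before the caspase read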
In short: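 Luminescent Caspase-Glo 3/7 readout (aminoluciferin substrate cleavage, 20 min RT) after 16 h compound exposure at 37 °C of normal human mesangial cells. Signal increase normalized between DMSO basal and 100 uM tamoxifen; Hill-equation AC50.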

[8] = Cellular Toxicity (caspase-3) SK-N-SH (AID 661); settings: SK-N-SH caspase-3 activation, qHTS, DMSO as zero, staurosporine as full; series mostly up to 91.7 µM;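 also: cells exposed to compound for 16 hours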
In short: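 Luminescent Caspase-Glo 3/7 read-out after 16 hr compound exposure of SK-N-SH neuroblastoma cells at 37 °C. Signal increase normalized to DMSO (basal) and 10 uM staurosporine (100%); AC50 from Hill equation fits of qHTS concentration-response data.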

[9] = Cellular Toxicity (caspase-3) H-4-II-E (AID 663); settings: H-4-II-E rat hepatoma, scaled: DMSO 0%, 100 µM tamoxifen 100%; series mostly up to 92.2 µM;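 also: cells exposed to compound for 16 hr before readout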
In short: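 Caspase 3/7 activation measured by luminescent aminoluciferin substrate cleavage after 16 hr compound treatment of H-4-II-E cells in complete medium. Increase normalized between DMSO (basal) and 100 uM tamoxifen (100%); Hill-equation AC50 from concentration-response.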

[10] = Cellular Toxicity (caspase-3) Hek293 (AID 664); settings: HEK293 caspase-3 activation, DMSO = 0%, 100 µM tamoxifen = 100%; series mostly up to 92.2 µM;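 also: cells exposed to compound for 16 h at 37 °C before readout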
In short: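 Luminescent Caspase-Glo 3/7 readout (aminoluciferin release) in HEK293 cells after 16 h compound treatment, 37 °C. Normalization: DMSO = basal, 100 uM tamoxifen = 100% stimulation. Concentration-response fitted with standard Hill equation for AC50.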

[11] = Cellular Toxicity (caspase-3) N2a (AID 665); settings: N2a cells, luminescence, normalized: DMSO 0%, 10 µM staurosporine 100%; series mostly up to 92.2 µM;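 also: compound exposure lasted 16 h at 37 °C before readout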
In short: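 Luminescent Caspase-Glo 3/7 readout in N2a mouse neuroblastoma cells after 16 h compound exposure at 37 °C. Signal scaled to DMSO (basal) and 10 uM staurosporine (100%). Concentration-response fitted with Hill equation for AC50.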

[12] = Cellular Toxicity (caspase-3) NIH 3T3 (AID 666); settings: NIH 3T3 caspase-3 activation, apoptosis/toxicity, 0% DMSO, 100% is 100 µM tamoxifen; series mostly up to 92.2 µM;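 also: 0% = DMSO basal and 100% = 100 µM tamoxifen stimulation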
In short: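 NIH 3T3, 1000 cells/well, 5 hr settle then 16 hr compound at 37°C; Caspase-Glo 3/7, 20 min RT, luminescence. DMSO = basal, 100 uM tamoxifen = 100%. Hill-equation AC50, qHTS.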

[13] = Cellular Toxicity (caspase-3) Renal Proximal Tubule (AID 667); settings: renal proximal tubule cells, primary cells freshly taken from rat, solvent-only wells 0%, staurosporine 100%; series mostly up to 91.7 µM;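 also: cells exposed to compound for 16 hours at 37 °C before detection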
In short: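 Luminescent caspase 3/7 signal from peptide-aminoluciferin cleavage measures apoptosis in freshly isolated rat kidney proximal tubule cells after 16 h compound exposure. Concentration-response data are normalized to DMSO and 10 uM staurosporine, and AC50 values come from Hill equation fits.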

[14] = Cell Viability - LYMP2-001 (AID 921); settings: LYMP2-001 lymphoblastoid cell viability; series mostly up to 92.2 µM;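 also: cells exposed to compound for 24 h at 37 °C; 0% = DMSO only and full inhibition = tetraoctylammonium bromide control wells; nearly all actives have a fitted effect of over 70% in size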
In short: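 CellTiter-Glo luminescence (intracellular ATP) after 24 hr compound exposure at 37 C, 2500 lymphoblastoid cells/well in complete medium. AC50 fitted with standard Hill equation; tetraoctylammonium bromide positive control.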

[15] = qHTS assay for small molecule agonists of the antioxidant response element (ARE) signaling pathway measured by Nrf2-dependant transcriptional activity (AID 720636; active = well fitted curve in the direction sought with a large enough effect in the repeat runs; an effect the other way counts as inactive or inconclusive;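 also: HepG2 cells with an ARE-driven luciferase reporter; % of control where 0% means no effect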); settings: ARE-luc HepG2, Nrf2 luciferase reporter, 16 h; series mostly up to 92.4 µM
In short: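 Nrf2-dependent transcription is measured in ARE-luc HepG2 cells: compound is applied for 16 hr at 37 C after a 6 hr attachment period, and luciferase activity is quantified by luminescence using ONE-Glo.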

[16] = qHTS assay for small molecule antagonists of the retinoid-related orphan receptor gamma (ROR-gamma) signaling pathway - cell viability counter screen (AID 720652; active = well fitted curve in the direction sought with a large enough effect in the repeat runs; an effect the other way counts as inactive or inconclusive;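 also: CHO reporter cells with doxycycline-induced ROR-gamma expression; compound exposure lasted 16 hr before ATP read; % is scaled to controls: 0 for no effect and ±100 for the full control effect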); settings: RORgamma reporter cell line viability counter screen; series mostly up to 92.2 µM
In short: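 CHO RORE-LUC/TET-ROR line, 1,000 cells/well, 37 C 5% CO2 5 hr; cpd or DMSO + doxycycline induction, 16 hr. CellTiter-Glo, 30 min RT, luminescence = ATP content.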

[17] = qHTS assay for small molecule agonists of the antioxidant response element (ARE) signaling pathway measured by Nrf2-dependant transcriptional activity - cell viability counter screen (AID 720653; active = well fitted curve in the direction sought with a large enough effect in the repeat runs; an effect the other way counts as inactive or inconclusive; also: % is scaled to controls: 0 for no effect and ±100 for the full control effect); settings: ARE-bla HepG2 viability, CellTiter-Glo ATP luminescence, 16 h; active compounds read low
In short: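 Cytotoxicity counter screen: intracellular ATP quantified by CellTiter-Glo luminescence in the same ARE-bla HepG2 plates, after 16 h compound exposure and a 2 h beta-lactamase substrate step.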

[18] = qHTS assay for cell viability of HEK293 cells (AID 743288); settings: ATP luminescence (CellTiter-Glo), 18 h, active compounds read low; also: % is scaled to controls: 0 for no effect and ±100 for the full control effect; nearly all actives have a fitted effect of over 50% in size
In short: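 ATP luminescence (CellTiter-Glo) reports metabolically competent cell number after parental HEK293 cells, 2,000/well, were treated with DMSO-dissolved compounds for 18 h at 37 C; reagent incubation 30 min, room temperature.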

[19] = qHTS assay for cell viability of the p53RE-bla HCT-116 cell line (AID 743292); settings: p53RE-bla HCT-116 viability, ATP luminescence, 16 h; series mostly up to 95 µM; also: % is scaled to controls: 0 for no effect and ±100 for the full control effect; nearly all actives have a fitted effect of over 55% in size
In short: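 ATP-based luminescence, 16 h compound exposure at 37 C, p53RE-bla HCT-116 cells at 4,000/well.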

[20] = qHTS assay for small molecule activators of the human pregnane X receptor (PXR) signaling pathway (AID 720659; call rule not given here; also: 0% is about no effect); settings: DPX-2 HepG2 CYP3A4-luciferase, 24 h; series mostly up to 92.3 µM

Measured: max response

CC1=CC(=O)CC(C)(C)C1(O)/C=C/C(C)=C\C(=O)O (stereo not given)
inactive: [1] | [2] | [3] | [4] | [5] | [6] | [7] | [8] | [9] | [10] | [11] | [12] | [13] | [14] | [15] | [16] | [17] 6.26% | [18] 11% | [19] | [20]
